Screening results: PubChem, National Center for Advancing Translational Sciences (NCATS)
L3MBTL1 block: blocks human L3MBTL1 | Q9Y468 | AlphaScreen L3MBTL1–H3K9me1 peptide binding | Potency, µM (titrated, usually from 57.1 µM), inactives show at the highest dose activity, negative = inhibition, hits mostly inhibitors | 0.66% of 230,000 active; note: potency is the fitted concentration of half-maximal effect; % is set by controls: 0 for no effect and ±100 for the full control effect; nearly all actives have a fitted effect of over 60% in size
Target sequence (Q9Y468 whole entry, looked up): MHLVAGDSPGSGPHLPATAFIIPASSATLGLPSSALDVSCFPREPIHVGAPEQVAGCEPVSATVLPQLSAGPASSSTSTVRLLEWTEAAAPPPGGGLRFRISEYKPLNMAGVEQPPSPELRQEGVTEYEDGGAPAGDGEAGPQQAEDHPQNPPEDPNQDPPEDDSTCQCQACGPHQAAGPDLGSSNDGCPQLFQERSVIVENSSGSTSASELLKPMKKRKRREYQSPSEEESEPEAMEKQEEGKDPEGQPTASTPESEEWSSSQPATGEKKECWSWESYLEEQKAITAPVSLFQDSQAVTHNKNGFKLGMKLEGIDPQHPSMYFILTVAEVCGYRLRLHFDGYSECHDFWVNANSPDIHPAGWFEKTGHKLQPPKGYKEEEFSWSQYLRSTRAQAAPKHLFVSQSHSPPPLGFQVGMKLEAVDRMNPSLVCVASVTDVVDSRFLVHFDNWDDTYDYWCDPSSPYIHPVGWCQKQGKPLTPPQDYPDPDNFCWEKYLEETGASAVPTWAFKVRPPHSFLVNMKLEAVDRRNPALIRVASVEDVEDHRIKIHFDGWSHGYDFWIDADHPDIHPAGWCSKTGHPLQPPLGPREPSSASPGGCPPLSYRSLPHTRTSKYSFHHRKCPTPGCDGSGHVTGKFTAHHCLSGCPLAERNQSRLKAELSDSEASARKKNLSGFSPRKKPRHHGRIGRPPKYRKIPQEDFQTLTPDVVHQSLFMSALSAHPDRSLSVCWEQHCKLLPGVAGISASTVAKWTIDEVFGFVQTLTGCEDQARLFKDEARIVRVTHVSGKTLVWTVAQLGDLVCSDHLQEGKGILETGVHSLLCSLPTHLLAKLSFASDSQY
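AlphaScreen assay: L3MBTL1 (50 nM final) was preincubated 30 min at room temperature with biotinylated H3(1-15)K9me1 peptide (75 nM final), then 30 min with library compounds; streptavidin donor and nickel chelate acceptor beads (10 ug/mL final) added, 30 min dark.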
HP1b binding inh: HP1-beta chromodomain-methylated histone interaction inhibition | AlphaScreen HP1-beta / biotin-H3K9me3 peptide binding | Potency, µM (highest dose often 114 µM), inactives show at the top dose activity change, negative = inhibition, usual class: inhibitors | 0.56% of 390,000 active; note: potency is the fitted concentration of half-maximal effect; nearly all actives have a fitted effect of over 70% in size
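Compound inhibition of the preformed complex between 50 nM HP1-beta and 50 nM biotinylated H3K9me3 peptide was read by AlphaScreen. Buffer was PBS pH 7.4 with 0.01% Tween-20. Incubations ran 30 min at room temperature, with 10 ug/mL donor/acceptor beads.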
JMJD2A Tudor: blocks the human JMJD2A Tudor domain; O75164; AlphaScreen JMJD2A-Tudor / H3K4me3 peptide binding; Potency, µM (titrated, usually from 114 µM), inactives show at the highest dose activity change, negative = inhibition, usual class: inhibitors; 4.4% of 390,000 active; note: potency is the fitted concentration of half-maximal effect; % is set by controls: 0 for no effect and ±100 for the full control effect; nearly all actives have a fitted effect of over 50% in size
PI5P4K alpha inh: PI5P4K alpha (human) kinase inhibition; max response, %; PI5P4Kalpha enzyme, ADP-Glo luminescence, 60 min; hits give low values; 1.2% of 330,000 active; P48426; active = max response of -50% or lower; inconclusive = between -30% and -50%; inactive = -30% or higher; note: value at the top dose of about 77 µM; % is set by controls: 0 for no effect and ±100 for the full control effect
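Quantitative HTS of the MLSMR library against PI5P4Kalpha with substrate. ATP added last at 5 microM final; room temperature, 60 minutes. Remaining ATP depleted, ADP converted and read as luminescence.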
G9a inh: inhibitors of human histone lysine methyltransferase G9a; Potency, µM (top dose mostly 102 µM), for inactives: at the top dose activity, negative = inhibition, hits mostly inhibitors; G9a H3K9 monomethylation, AlphaScreen, 2 h; 8.8% of 350,000 active; Q96KQ7; note: potency is the fitted concentration of half-maximal effect; % is set by controls: 0 for no effect and ±100 for the full control effect; nearly all actives have a fitted effect of over 75% in size
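Signal arises when biotinylated H3K9 peptide, once monomethylated, bridges streptavidin donor and antibody-captured acceptor beads. Enzyme at 20 nM was preincubated 15 min with test compounds; peptide 500 nM and SAM 20 uM then reacted for 2 h.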
BAZ2B inh: inhibitors of human BAZ2B bromodomain | Q9UIF8 | AlphaScreen BAZ2B-H3K14Ac peptide displacement | Potency, µM (titrated, usually from 114 µM), for the others: at the top dose activity change, negative = inhibition, usual class: inhibitors | 4.4% of 360,000 active | AID 504333; note: potency is the fitted concentration of half-maximal effect; % is set by controls: 0 for no effect and ±100 for the full control effect; nearly all actives have a fitted effect of over 60% in size
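In this displacement format the biotinylated H3(5-23) peptide acetylated at Lys14 serves as ligand at 50 nM, with BAZ2B at 50 nM in PBS pH 7.4 containing 0.01% Tween-20. Donor and acceptor beads are 10 ug/mL final.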
ADP-Glo interf: interferes with ADP-Glo detection without enzyme present. 1,100 tested, under 10 active. ADP-Glo detection counter-screen, luciferase luminescence, no enzyme. Potency, µM (series often up to 76.9 µM), for inactives: at the highest dose activity change, negative = inhibition, most hits filed as inhibitors. AID 743285. shares compounds with PI5P4K alpha inh
An asterisk follows results filed as active; ? = inconclusive; / = not tested or not shown; [ ] = remark or other dose. Shown are actives, neighbours in structure and some others; about 11% of the full set was active somewhere. Unless noted, calls come from the whole dose curve; as a rule, active = well fitted curve in the direction sought with a large enough effect; inconclusive = small, poorly fitted or top-dose-only effect, or another doubt; inactive = no such curve, though single readings can be large; an effect the other way counts as inactive or inconclusive.

SMILES	L3MBTL1 block	HP1b binding inh	JMJD2A Tudor	PI5P4K alpha inh	G9a inh	BAZ2B inh	ADP-Glo interf
Cc1nnc(SCC(=O)Nc2sc3c(c2C(N)=O)CCC(C)C3)[nH]c1=O (centres undefined)	-1%	8%	?	-54*	-49%[59 µM]	-63%	-8%
CN1c2ccccc2-c2nc(SCC(=O)Nc3ccccc3C(F)(F)F)ncc2S1(=O)=O	/	23%	-11%	/	2%[59 µM]	-3%	/
O=C(c1cc2nc(C3CC3)cc(C(F)F)n2n1)N1CCOCC1	/	19%	-26%	-63*	-25%[12.7 µM]	-3%	-12%
Cc1nc(N)c(C#N)c(-c2ccc3c(c2)OCO3)c1C	4%	37%	2%	0	17%[59 µM]	-22%	/
COc1ccc(S(=O)(=O)N2CCCC(C(=O)Nc3cccnc3)C2)cc1Cl (centres undefined)	5%	46%	?	-50*	?	-36%	-6%
COc1cccc(C(=O)OCC(=O)Nc2sc3c(c2C(N)=O)CCC3)c1O	?	-2%	?	-51*	?	50µM*	4%
COc1ccccc1C(=O)Nc1cccc(C(=O)OCc2cc(=O)n3c4c(sc3n2)CCCC4)c1	/	18%	-14%	/	5%[59 µM]	-7%	/
COc1ccc(Cn2c(C)nc3c(c2=O)c2nc4ccccc4nc2n3Cc2ccco2)cc1	/	?	?	-59*	/	/	1%
CN1OC[C@@H]2CN3C(=O)N(c4cccc5ccccc45)c4ccccc4[C@@H]3C[C@@H]21	/	/	/	-53*	/	/	1%
Cc1ccc(Cl)cc1NC(=O)c1sc(-n2nc(C)c(Cc3ccc4c(c3)OCO4)c2C)nc1C	/	33%	-7%	/	-24%[59 µM]	-34%	/
COc1ccc2nc(Nc3sc4c(c3C(N)=O)CCCC4)sc2c1	-9%	22µM*	?	-70*	3.2µM*	?	1%
COc1ccc(C2=CC(=O)C[C@H](c3ccc(OC)cc3)C2)cc1	1%	57%	-9%	4	10%[2.33 µM]	5%	/
Cn1c(=O)c2c(-c3ccccc3)n(-c3cccc(O)c3)cc2n(C)c1=O	/	/	/	-50*	/	/	-1%
COc1ccccc1/C=C\C=N\n1c(C2CCCCC2)n[nH]c1=S	-11%	?	-22%	-4	-5%[0.0925 µM]	?	/
CCSc1nc2n(n1)C(c1ccc(CC)cc1)C(C(=O)Nc1ccccc1OC)=C(C)N2 (centres undefined)	/	15%	-16%	/	10%[59 µM]	-3%	/
COc1ccc(Cl)cc1NC(=O)c1ccc2c(c1)CCCN2S(C)(=O)=O	/	41%	-15%	/	-1%[59 µM]	-1%	/
COc1ccc(Nc2nc(N)c(C(=O)c3ccc(F)cc3)s2)cc1	/	-4%	?	-54*	?	21%	1%
O=C(Nc1cc(S(=O)(=O)N2CCCCC2)ccc1N1CCOCC1)c1ccc(F)cc1	5%	46%	-8%	6	-33%	11%	/
COC(=O)c1c(NC(=O)CN2CCC3(O)CCCCC3C2c2ccc(OC)cc2OC)sc(C)c1C (centres undefined)	-19%	?	?	-51*	28µM*	-20%	7%
Cc1ccccc1NC(=O)Cc1nc(COC(=O)c2ccc(NC(N)=O)cc2)cs1	-9%	14%	-8%	-56*	/	/	-3%
CCN1C(=O)/C(=C\c2ccco2)C(C(=O)OC)=C1C	-10%	-14%	?	-3	?	?	/
CC(C)(C)n1nnnc1SCC(=O)Nc1nn(-c2ccccc2)nc1C(N)=O	-6%	19%	2%	-58*	13%	-9%	-2%
O=C1Nc2ccccc2/C1=N/N=C/c1cccc(O)c1	0%	-29%	?	-12	/	-15%	/
O=C(Nc1ccc(Nc2ccccc2)cc1)c1ccc(Cl)cc1	/	27%	-2%	1	/	/	/
O=C(NCc1ccc(F)cc1)C1CCN(c2cnccn2)CC1	9%	-14%	25µM*	-53*	/	-3%	1%
SMILES	L3MBTL1 block	HP1b binding inh	JMJD2A Tudor	PI5P4K alpha inh	G9a inh	BAZ2B inh	ADP-Glo interf
Cn1c2cc(B(O)O)sc2c2cnn(Cc3c(F)cccc3F)c(=O)c21	-6%	/	/	/	-2%[12.7 µM]	3%	/
CC(C)(C)c1ccc(Oc2coc3cc(OCC(=O)O)ccc3c2=O)cc1	/	-18%	?	-13	6%	-3%	/
CCC(=O)C1=C(c2ccc(F)cc2)N(C(=O)CC)n2c(nnc2C2CCCCC2)S1	/	65%	33%	/	12%[59 µM]	-6%	/
Cc1ccc(Nc2nc3ccccc3c3nncn23)cc1C	/	28%	-25%	/	21%[59 µM]	8%	/
COc1ccc(OCC(=O)NCc2nc(-c3ccccc3)no2)cc1	/	-15%[57 µM]	-33%	-58*	/	/	3%
CCOC(=O)N1CCC(c2cc(=O)n3[nH]cc(C(=O)OC)c3n2)CC1	1%	17%	-25%	1	17%[59 µM]	5%	/
CCCNC(=O)N(C)C[C@@H]1Oc2ncc(-c3ccncc3)cc2C(=O)N([C@H](C)CO)C[C@@H]1C	/	/	/	-56*	/	/	-4%
COc1cc(C(=O)Nc2scc(-c3ccc(Br)cc3)c2C(=O)O)cc(OC)c1OC	/	21%	-9%	-98*	?	?	2%
CCc1ccc2c(c1)c(=O)c(C(=O)c1ccccc1)cn2CC(=O)Nc1ccc(C)c(Cl)c1	/	8%	?	/	-7%[59 µM]	-12%	/
CCc1c(C)sc(NC(=O)Cn2nc(C)c([N+](=O)[O-])c2C)c1C(N)=O	2%	?	-19%	-58*	3.5µM*	-31%	0%
Cc1ccc(-c2csc(NC(=O)c3ccc(Br)cc3)c2C(=O)O)cc1	/	24%	-22%	-77*	14%	-12%	0%
O=C(Oc1ccc(N(Cc2cccs2)C2=NS(=O)(=O)c3ccccc32)cc1)c1ccccc1Cl	-1%[11.4 µM]	?	?	-65*	-6%[59 µM]	-1%	0%
COc1cc2nc(Nc3ccc(C)c(Cl)c3)nc(N)c2cc1OC	/	-22%	-35%	-60*	50µM*	?	4%
CC(=O)Nc1cc(-c2ccc(CO)cc2)cn2c(-c3ccc(F)c(Cl)c3)cnc12	/	/	/	-54*	/	/	1%
O=Cc1c[nH]c2ccccc12	/	25%	-11%	/	/	/	/
Cn1c(=O)n(C/C=C/c2ccccc2)c(=O)c2c1nc1n2CCN1c1ccc(F)cc1	/	49%	12%	/	1%[59 µM]	5%	/
c1ccc(-c2cc3nc(NCc4cccs4)nc(NCc4ccc5occc5c4)c3s2)cc1	/	/	/	/	/	/	-7%
